The term AC50 denotes the concentration at which the activity in the assay is half-maximal.

This is an account of results in PubChem BioAssay (EPA / NIEHS).

The target in experiment [1] is human RAR-related Orphan Receptor gamma (RORg), RORC (gene 6097) (UniProt P51449). Put plainly: ATG_RORg_TRANS: Attagene TRANS-FACTORIAL HepG2 Assay for human RAR-related Orphan Receptor gamma (RORg) (AID 2283011; active = hit-call score of the fitted dose curve at least 0.9, where 1 is the maximum). Put shortly:
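Reporter transcripts from a transfected RORg-GAL4 chimera in HepG2 cells were quantified 24 h after dosing by RT-PCR, 6-FAM labelling, HpaI digestion and capillary electrophoresis; increases over DMSO baseline were fitted.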

Experiment [2] addresses Retinoic acid receptor RXR-alpha (Homo sapiens) (UniProt P19793). Put plainly: ATG_RXRa_TRANS: Attagene TRANS-FACTORIAL HepG2 Assay for human Retinoid X Receptor alpha (RXRa) (AID 2283012; active = hit-call score of the fitted dose curve at least 0.9, where 1 is the maximum). Put shortly:
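Cells (HepG2) carried transiently transfected GAL4-responsive reporter units. Following a 24 h chemical incubation, reporter mRNA induction was read via RT-PCR fragment analysis; DMSO served as negative control and baseline.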

Experiment [3] concerns the target human Retinoid X Receptor beta (RXRb), RXRB (gene 6257) (UniProt P28702). Put plainly: ATG_RXRb_TRANS: Attagene TRANS-FACTORIAL HepG2 Assay for human Retinoid X Receptor beta (RXRb) (AID 2283013; active = hit-call score of the fitted dose curve at least 0.9, where 1 is the maximum). In short, it runs like this:
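Multiplexed TRANS reporter assay in HepG2; 24 h dosing; reporter mRNA by RT-PCR/CE fluorescence; gain-of-signal relative to DMSO.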

Experiment [4] concerns the target human Vitamin D Receptor (VDR), VDR (gene 7421) (UniProt P11473). The experiment in a line: ATG_VDR_TRANS: Attagene TRANS-FACTORIAL HepG2 Assay for human Vitamin D Receptor (VDR) (AID 2283022; active = hit-call score of the fitted dose curve at least 0.9, where 1 is the maximum). In short, it runs like this:
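Transactivation by an exogenous VDR-Gal4 chimera in transiently transfected HepG2 cells was measured as reporter transcript level 24 hours after chemical treatment. RT-PCR products were analysed by capillary electrophoresis and fitted in the positive direction relative to DMSO.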

Experiment [5] addresses human Thyroid Receptor alpha (THRa1), THRA (gene 7067) (UniProt P10827). The experiment in a line: ATG_THRa1_TRANS: Attagene TRANS-FACTORIAL HepG2 Assay for human Thyroid Receptor alpha (THRa1) (AID 2283014; active = hit-call score of the fitted dose curve at least 0.9, where 1 is the maximum). In short, it runs like this:
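Transcripts from GAL4-UAS-driven reporters, measured after 24 h compound exposure by RT-PCR plus capillary electrophoresis of 6-FAM-labeled fragments, were fitted for gain of signal relative to DMSO. Cells: transiently transfected HepG2 expressing NR-Gal4 chimeras.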

Read-out in experiment [6]: E-selectin (Homo sapiens) (UniProt P16581)
The experiment in a line: BSK_3C_Eselectin: BioMAP Diversity Plus: 3C Assay for Eselectin Biomarker Activity (AID 2283015).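 For outcome: cell surface E-selectin protein quantified by ELISA 24 h after dosing.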 As to conditions: primary human endothelial cells (HUVEC); actives raise or lower the signal. Put shortly:
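E-selectin ELISA readout, fitted bidirectionally relative to DMSO, taken 24 h post-dosing in HUVEC cultures of the 3C system. Overt cytotoxicity tracked with sulforhodamine B staining of parallel wells.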

Read-out in experiment [7]: Interleukin-1 alpha (IL1a), IL1A (gene 3552)
Put plainly: BSK_BE3C_IL1a: BioMAP Diversity Plus: BE3C Assay for Interleukin-1 alpha (IL1a) Biomarker Activity (AID 2283016). As to conditions: primary human bronchial epithelial cells; actives raise or lower the signal. In short, it runs like this:
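Cultures of primary human bronchial epithelial cells receive test chemical. After 24 h, IL-1a is quantified by ELISA, while parallel wells are fixed in TCA and SRB-stained for total protein. Changes in either direction are fitted relative to DMSO.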

Read-out in experiment [8]: Monocyte Chemoattractant Protein-1 (MCP1), CCL2 (gene 6347)
Put plainly: BSK_3C_MCP1: BioMAP Diversity Plus: 3C Assay for Monocyte Chemoattractant Protein-1 (MCP1) Biomarker Activity (AID 2283017). As to conditions: primary human endothelial cells (HUVEC); actives raise or lower the signal. Put shortly:
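MCP-1 was measured by ELISA 24 h after dosing in primary HUVEC 3C cultures and fitted in both directions relative to DMSO; cytotoxicity was checked by SRB total-protein staining in parallel wells.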

Read-out in experiment [9]: Monocyte Chemoattractant Protein-1 (MCP1), CCL2 (gene 6347)
Put plainly: BSK_4H_MCP1: BioMAP Diversity Plus: 4H Assay for Monocyte Chemoattractant Protein-1 (MCP1) Biomarker Activity (AID 2283018). The following applies: primary human endothelial cells (HUVEC); actives raise or lower the signal. Put shortly:
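Readout: MCP-1 ELISA on compound-treated HUVEC, sampled 24 h post-dosing. Baseline and negative control DMSO; bidirectional fit. Overt toxicity checked alongside by sulforhodamine B protein staining at time of biomarker measurement.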

Read-out in experiment [10]: Human Leukocyte Antigen - DR isotype (HLADR), HLA-DRA (gene 3122)
The experiment in a line: BSK_3C_HLADR: BioMAP Diversity Plus: 3C Assay for Human Leukocyte Antigen - DR isotype (HLADR) Biomarker Activity (AID 2283019).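 For outcome: ELISA of cell-surface HLA-DR on HUVEC 24 h after dosing.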 The following applies: primary human endothelial cells (HUVEC); actives raise or lower the signal. Put shortly: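 Bidirectional fitting against DMSO was applied to the HLA-DR ELISA signal from human umbilical vein endothelial cells, 24 h post-dose. Cytotoxicity came from parallel SRB total-protein staining; 3C proliferation was counted by SRB at 48 h.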

Read-out in experiment [11]: Interleukin-8 (IL8), CXCL8 (gene 3576)
Put plainly: BSK_3C_IL8: BioMAP Diversity Plus: 3C Assay for Interleukin-8 (IL8) Biomarker Activity (AID 2283020). As to conditions: primary human endothelial cells (HUVEC); actives raise or lower the signal. Put shortly:
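Human vascular endothelial cells (umbilical vein) in the 3C system; IL-8 level detected by ELISA at 24 h post-dose, with DMSO as baseline.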

Read-out in experiment [12]: Monokine induced gamma interferon (MIG), CXCL9 (gene 4283)
Put plainly: BSK_3C_MIG: BioMAP Diversity Plus: 3C Assay for Monokine induced gamma interferon (MIG) Biomarker Activity (AID 2283021). The following applies: primary human endothelial cells (HUVEC); actives raise or lower the signal. In short, it runs like this: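 After 24 h of treatment, human umbilical vein endothelial cultures (3C system) had their MIG biomarker level determined by ELISA, with DMSO serving as negative control.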

Experiment [13] can be described thus: BSK_3C_SRB: Viability Assessment in the BioMAP Diversity Plus: 3C Assay (AID 2283023).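 Note: fitted both ways against DMSO so a hit may be signal rise or drop.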 The following applies: primary human endothelial cells (HUVEC). Put shortly:
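Cytotoxicity readout in parallel HUVEC 3C cultures: after 24 h compound exposure, cells fixed with 10% TCA, stained with 0.1% SRB and read at 560 nm. Gain or loss relative to DMSO fitted.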

Read-out in experiment [14]: Matrix Metallopeptidase 1 (MMP1), MMP1 (gene 4312)
Put plainly: BSK_BE3C_MMP1: BioMAP Diversity Plus: BE3C Assay for Matrix Metallopeptidase 1 (MMP1) Biomarker Activity (AID 2283024). As to conditions: primary human bronchial epithelial cells; actives raise or lower the signal. In short, it runs like this: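 Dose cells, wait 24 h, run MMP1 ELISA; cells are human bronchial epithelial primaries. Both increases and decreases relative to DMSO counted.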

Experiment [15] is described as follows: BSK_3C_Vis: BioMAP Diversity Plus: 3C Assay for Morphology Visualization (AID 2283025).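 For AC50: light microscopy image of cell morphology used as background control.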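 Note: fitted both ways so gain or loss versus DMSO counts.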 As to conditions: primary human endothelial cells (HUVEC). Put shortly: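 Endothelial cells from human umbilical vein were treated with test chemicals for 24 h and inspected by light microscopy for changes in cell conformation.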
Read-out in experiment [16]: Pselectin, SELP (gene 6403)
Put plainly: BSK_4H_Pselectin: BioMAP Diversity Plus: 4H Assay for Pselectin Biomarker Activity (AID 2283026). As to conditions: primary human endothelial cells (HUVEC); actives raise or lower the signal. Put shortly:
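Human vascular endothelium from umbilical vein; P-selectin measured by ELISA at 24 h post-dose, with cytotoxicity checked by sulforhodamine B total-protein staining in parallel cultures (0.1% SRB after 10% TCA fixation, read at 560 nm).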

Experiment [17] is described as follows: BSK_BE3C_SRB: Viability Assessment in the BioMAP Diversity Plus: BE3C Assay (AID 2283028). As to conditions: primary human bronchial epithelial cells. In short, it runs like this:
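Cytotoxicity read-out: SRB (0.1%) staining of TCA-fixed (10%) human lung bronchial epithelial cells, absorbance 560 nm, 24 h post-dosing. Curves fitted both directions relative to DMSO.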

Read-out in experiment [18]: Thrombomodulin, THBD (gene 7056)
Put plainly: BSK_3C_Thrombomodulin: BioMAP Diversity Plus: 3C Assay for Thrombomodulin Biomarker Activity (AID 2283029). As to conditions: primary human endothelial cells (HUVEC); actives raise or lower the signal. Put shortly:
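Thrombomodulin ELISA, human primary HUVEC, 24 h post-dose; data fitted in both directions relative to DMSO.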

Read-out in experiment [19]: Urokinase-type plasminogen activator receptor (uPAR), PLAUR (gene 5329)
Put plainly: BSK_4H_uPAR: BioMAP Diversity Plus: 4H Assay for Urokinase-type plasminogen activator receptor (uPAR) Biomarker Activity (AID 2283030). The following applies: primary human endothelial cells (HUVEC); actives raise or lower the signal. Put shortly: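 uPAR level read by ELISA on HUVEC cultures (BioMAP 4H) 24 h post-dosing, analyzed for gain or loss relative to DMSO. Parallel SRB staining assessed overt cytotoxicity.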

Records with an inconclusive call do not appear. Active and inactive are the calls of the source. Rule for the calls, unless noted: active = hit-call score of the fitted dose curve at least 0.9, where 1 is the maximum; inactive = score below 0.9.

Sequence of human RAR-related Orphan Receptor gamma (RORg), RORC (gene 6097) (P51449 whole entry, looked up, the tested form may be a part): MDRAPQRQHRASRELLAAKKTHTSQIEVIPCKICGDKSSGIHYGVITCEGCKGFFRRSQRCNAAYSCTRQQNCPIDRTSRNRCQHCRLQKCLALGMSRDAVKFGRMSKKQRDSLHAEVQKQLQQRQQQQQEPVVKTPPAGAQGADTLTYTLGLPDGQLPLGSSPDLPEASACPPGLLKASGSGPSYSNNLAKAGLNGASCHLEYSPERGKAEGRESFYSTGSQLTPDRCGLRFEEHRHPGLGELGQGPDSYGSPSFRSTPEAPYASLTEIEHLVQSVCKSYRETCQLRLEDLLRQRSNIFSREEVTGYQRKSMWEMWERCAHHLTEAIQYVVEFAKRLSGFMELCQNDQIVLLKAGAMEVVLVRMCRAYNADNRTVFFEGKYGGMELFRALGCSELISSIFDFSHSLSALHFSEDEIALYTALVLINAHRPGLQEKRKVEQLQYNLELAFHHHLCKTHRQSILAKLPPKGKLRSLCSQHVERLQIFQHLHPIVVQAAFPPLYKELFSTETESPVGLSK
Sequence of human Vitamin D Receptor (VDR), VDR (gene 7421) (P11473 whole entry, looked up, the tested form may be a part): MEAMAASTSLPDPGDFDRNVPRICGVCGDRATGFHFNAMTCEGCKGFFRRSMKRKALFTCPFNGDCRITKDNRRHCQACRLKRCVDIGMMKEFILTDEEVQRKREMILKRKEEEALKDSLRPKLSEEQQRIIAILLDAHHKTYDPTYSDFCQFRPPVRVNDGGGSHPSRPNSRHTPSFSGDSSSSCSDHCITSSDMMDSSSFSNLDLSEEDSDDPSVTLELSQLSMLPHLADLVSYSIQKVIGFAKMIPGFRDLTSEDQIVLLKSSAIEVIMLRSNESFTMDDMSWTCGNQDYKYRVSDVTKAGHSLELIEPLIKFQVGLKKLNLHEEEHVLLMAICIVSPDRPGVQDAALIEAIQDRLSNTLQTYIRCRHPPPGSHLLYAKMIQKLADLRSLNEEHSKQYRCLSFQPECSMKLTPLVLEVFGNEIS
Sequence of human Retinoid X Receptor beta (RXRb), RXRB (gene 6257) (P28702 whole entry, looked up): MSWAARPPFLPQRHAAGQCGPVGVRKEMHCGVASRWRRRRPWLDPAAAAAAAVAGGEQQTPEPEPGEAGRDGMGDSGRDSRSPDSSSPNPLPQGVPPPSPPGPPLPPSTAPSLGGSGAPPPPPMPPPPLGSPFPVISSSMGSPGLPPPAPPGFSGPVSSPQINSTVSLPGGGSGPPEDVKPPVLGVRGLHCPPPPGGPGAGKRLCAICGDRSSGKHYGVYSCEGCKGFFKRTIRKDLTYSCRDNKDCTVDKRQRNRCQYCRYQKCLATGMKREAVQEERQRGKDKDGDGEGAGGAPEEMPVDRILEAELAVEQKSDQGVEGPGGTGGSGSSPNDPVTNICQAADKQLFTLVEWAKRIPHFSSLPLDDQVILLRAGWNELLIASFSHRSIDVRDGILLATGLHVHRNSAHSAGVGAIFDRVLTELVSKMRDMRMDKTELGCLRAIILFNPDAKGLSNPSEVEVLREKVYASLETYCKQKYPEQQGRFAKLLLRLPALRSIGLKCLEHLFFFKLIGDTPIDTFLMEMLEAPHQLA
Sequence of Retinoic acid receptor RXR-alpha (Homo sapiens) (P19793 whole entry, looked up, the tested form may be a part): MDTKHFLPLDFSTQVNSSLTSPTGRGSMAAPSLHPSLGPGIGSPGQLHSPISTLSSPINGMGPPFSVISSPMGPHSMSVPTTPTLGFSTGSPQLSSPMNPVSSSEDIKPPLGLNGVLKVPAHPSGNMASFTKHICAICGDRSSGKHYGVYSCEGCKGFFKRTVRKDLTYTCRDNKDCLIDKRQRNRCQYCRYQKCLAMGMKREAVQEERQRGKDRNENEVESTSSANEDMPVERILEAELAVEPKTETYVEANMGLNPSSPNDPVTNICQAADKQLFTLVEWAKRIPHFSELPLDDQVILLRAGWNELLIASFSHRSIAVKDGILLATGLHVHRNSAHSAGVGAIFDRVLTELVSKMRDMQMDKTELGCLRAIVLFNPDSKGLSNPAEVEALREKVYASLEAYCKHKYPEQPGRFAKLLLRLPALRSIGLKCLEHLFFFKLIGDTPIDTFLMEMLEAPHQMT
Sequence of E-selectin (Homo sapiens) (P16581 whole entry, looked up): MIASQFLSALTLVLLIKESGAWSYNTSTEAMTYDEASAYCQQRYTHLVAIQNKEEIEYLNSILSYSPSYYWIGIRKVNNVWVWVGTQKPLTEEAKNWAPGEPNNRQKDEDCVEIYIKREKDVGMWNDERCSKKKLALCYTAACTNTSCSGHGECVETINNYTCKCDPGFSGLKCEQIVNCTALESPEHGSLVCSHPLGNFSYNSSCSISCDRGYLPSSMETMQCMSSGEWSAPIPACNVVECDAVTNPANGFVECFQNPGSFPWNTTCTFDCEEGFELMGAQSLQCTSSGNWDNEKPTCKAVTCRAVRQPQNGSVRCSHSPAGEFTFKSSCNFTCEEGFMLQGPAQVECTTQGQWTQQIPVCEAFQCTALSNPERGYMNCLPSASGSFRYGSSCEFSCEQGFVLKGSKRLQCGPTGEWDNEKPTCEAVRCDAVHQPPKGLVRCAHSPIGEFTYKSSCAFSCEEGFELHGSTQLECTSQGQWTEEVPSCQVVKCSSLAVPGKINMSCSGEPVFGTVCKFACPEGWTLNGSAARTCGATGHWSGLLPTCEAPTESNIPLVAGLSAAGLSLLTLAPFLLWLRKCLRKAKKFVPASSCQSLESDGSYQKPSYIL
Sequence of human Thyroid Receptor alpha (THRa1), THRA (gene 7067) (P10827 whole entry, looked up, the tested form may be a part): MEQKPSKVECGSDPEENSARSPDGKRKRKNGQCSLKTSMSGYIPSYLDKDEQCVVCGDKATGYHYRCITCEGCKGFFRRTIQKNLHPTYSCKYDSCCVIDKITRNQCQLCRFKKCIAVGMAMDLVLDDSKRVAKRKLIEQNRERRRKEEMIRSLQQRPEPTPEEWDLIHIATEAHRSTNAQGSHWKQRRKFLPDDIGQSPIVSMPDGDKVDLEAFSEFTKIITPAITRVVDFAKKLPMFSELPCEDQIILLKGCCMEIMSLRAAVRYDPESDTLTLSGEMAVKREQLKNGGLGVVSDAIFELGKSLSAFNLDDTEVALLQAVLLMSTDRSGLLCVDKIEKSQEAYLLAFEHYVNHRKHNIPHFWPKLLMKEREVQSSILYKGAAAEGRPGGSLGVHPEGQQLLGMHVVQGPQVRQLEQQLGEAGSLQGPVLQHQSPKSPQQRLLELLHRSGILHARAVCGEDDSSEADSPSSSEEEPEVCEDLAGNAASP

In the case of `Brc1cc(Br)cc(Br)c1`, the result in experiment [1], in [2] and in [4] was inactive. The AC50 in [3] was 59.7 µM (active).

On to `NC(=O)c1c(Cl)cccc1Cl`, for which the compound was classed as inactive in experiment [1], in experiment [2], in [5], in experiment [6], in experiment [7] and in experiment [8]. Moreover, the outcome in experiment [9], in [10], in [11], in experiment [12], in [13] and in experiment [14] was inactive. Also, the result in experiment [15], in [16], in experiment [17], in experiment [18] and in experiment [19] was inactive.

Take `COC(=O)c1ccc(C(=O)OC)cc1`: the compound was classed as inactive in experiment [1], in [2], in experiment [3], in experiment [5], in experiment [6] and in experiment [7]. For the same compound, the outcome in [8], in experiment [9], in experiment [10], in experiment [11], in [12] and in experiment [13] was inactive. In addition, the result in experiment [14], in experiment [15], in [16], in experiment [17], in experiment [18] and in experiment [19] was inactive.

Take `CC(=O)Nc1cc(S(=O)(=O)O)cc2cc(S(=O)(=O)O)c(N=Nc3ccccc3)c(O)c12`: the result in experiment [1], in [2], in [3] and in experiment [4] was inactive.

Regarding `CN(C)CCC=C1c2ccccc2CCc2ccccc21`, the compound was classed as inactive in experiment [1], in experiment [2] and in [4].

Take `CC(C)COC(=O)c1ccccc1O`: the call in experiment [1], in experiment [2], in experiment [3] and in experiment [5] was inactive.

On to `CCC(=O)OCC=Cc1ccccc1`, for which the compound was classed as inactive in experiment [1], in [2], in [3], in [6], in experiment [7] and in experiment [8]. Further, the outcome in [9], in [10], in [11], in experiment [12], in experiment [4] and in experiment [13] was inactive. Further, the outcome in [14], in experiment [15], in [16], in experiment [17], in experiment [18] and in experiment [19] was inactive.

With `CCCCCCCCCCCCCCCCCC(=O)OCCCCCCCCCCCCCC(C)C`, the compound was classed as inactive in [1], in experiment [2], in experiment [3], in [5] and in experiment [4].

In the case of `CCCCCCCCCC(=O)OCC`, the outcome in [1], in experiment [2], in experiment [12], in [14] and in experiment [17] was inactive. Further, the AC50 was 15.2 µM (active) in experiment [6]; 20 µM (active) in experiment [7]; 32 µM (active) in experiment [8]; 29.7 µM (active) in experiment [9]; 14.4 µM (active) in experiment [10]; 33.2 µM (active) in experiment [11]. In addition, the AC50 in experiment [13] was 32 µM (active); in experiment [15], 14.1 µM (active); in experiment [16], 30.9 µM (active); in [18] it was 29.7 µM (active); in [19], 20 µM (active).
